# An excerpt weighted towards active compounds, which were near 3.6% of everything screened.
# Abeta yeast res = A-beta toxicity reversal in yeast. Potency, µM (series often up to 46.1 µM), usual class: activators. yeast expressing A-beta42, growth rescue, OD600, 48 h; response scale: 0% DMSO, 100% iron-clioquinol control. AID 1347071. hit rate 0.063% among 410,000; further: nearly all actives have a fitted effect of over 55% in size
#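 Growth rescue measured by 600 nm absorbance after 48 h yeast culture at 30 C with compound. Values normalized between DMSO and an equimolar ferric chloride plus clioquinol control.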
# ClpP mod = qHTS Assay for Activators of ClpP. hit rate 1.9% among 340,000. Potency, µM (titrated, usually from 57.5 µM). purified B. subtilis ClpP, FRET peptide cleavage, 20 min; active means well fitted falling curve with a large enough effect; inconclusive means small, poorly fitted or top-dose-only effect; inactive means no such curve, though single readings can be large or run the other way; further: the source files actives as falling curves though it sought activators and does not explain the sign; nearly all actives have a fitted effect of over 65% in size
# Target sequence (P80244 whole entry, looked up): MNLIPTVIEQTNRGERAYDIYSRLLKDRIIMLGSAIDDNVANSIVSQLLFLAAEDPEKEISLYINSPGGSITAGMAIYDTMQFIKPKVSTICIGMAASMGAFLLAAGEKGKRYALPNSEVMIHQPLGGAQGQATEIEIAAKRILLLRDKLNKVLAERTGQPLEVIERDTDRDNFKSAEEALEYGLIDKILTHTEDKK
#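 Buffer: 100 mM Tris/HCl pH8, 100 mM KCl, 0.05% low protease BSA, 2.5% glycerol, 0.01% Tween-20. ClpP 10 microg/mL final; 20 min RT; delta FRET normalized to ADEP and DMSO controls.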
# aSyn rescue = inhibitors of alpha-synuclein toxicity in yeast; AID 652106; hit rate 0.14% among 370,000; Potency, µM (titrated, usually from 46.1 µM), most hits filed as activators; Yeast expressing alpha-synuclein, growth rescue, BacTiter-Glo, 24 h; further: nearly all actives have a fitted effect of over 65% in size
#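 Readout is rescue of growth in alpha-synuclein-expressing yeast, so inhibitors of toxicity appear as activators. Growth after 24 hr at 30 deg C in galactose medium is quantified by luminescence.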
# FUS suppressor = FUS proteinopathy suppression in yeast; S. cerevisiae FUS-expressing, growth rescue, OD600, 24 h; Potency, µM (doses to about 76.6 µM), actives largely listed as activators; hit rate 0.24% among 390,000; further: nearly all actives have a fitted effect of over 55% in size
#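 Read-out: OD at 600 nm after 24hr at 30C, reporting rescue of FUS-induced yeast toxicity. Cells at OD 0.005 in galactose (2%) minimal medium; compounds tested in a dilution series; CP55940 titration from 92uM final as control.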
# TDP-43 yeast inh = inhibitors of TDP-43 toxicity in yeast. TDP-43 expressing yeast growth rescue, BacTiter-Glo, 24 h. Potency, µM (series often up to 46.1 µM), actives largely listed as activators. hit rate 1.8% among 410,000; further: nearly all actives have a fitted effect of over 50% in size
#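 Galactose-induced TDP-43 yeast, OD600=0.02, compound pinned; 24 hr, 30 deg C; BacTiter-Glo luminescence for growth. Inhibitors of TDP-43 toxicity read as activators.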
# MmCpn inh = blocks the Methanococcus maripaludis chaperonin Mm-Cpn; purified Mm-Cpn ATPase, ADP Transcreener TR-FRET; Potency, µM (series often up to 76.9 µM), most hits filed as inhibitors; hit rate 0.031% among 330,000; AID 504842; further: nearly all actives have a fitted effect of over 80% in size
#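 Measured: ADP formation by purified Mm-CPN. Conditions: 25 nM protein, 10 uM ATP, Tris pH 7.4 with Mg2+, K+ and DTT, 37°C for 30 min. Detection: Transcreener HTRF after 30 min at room temperature.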
# A number is an active result; 0 = inactive; ? = inconclusive; - = not tested or not shown. Unless noted, the call rests on the fitted dose curve; in most records, active means well fitted curve in the direction sought with a large enough effect; inconclusive means small, poorly fitted or top-dose-only effect, or another doubt; inactive means no such curve, though single readings can be large; an effect the other way counts as inactive or inconclusive.
SMILES,Abeta yeast res,ClpP mod,aSyn rescue,FUS suppressor,TDP-43 yeast inh,MmCpn inh
OC(c1ccccc1)(c1ccccc1)C1CCN(CCCOc2ccc(Cl)cc2)CC1,-,-,-,0,-,-
Cc1ccc(OCCC(=O)NNC(=O)c2ccncc2)cc1,0,0,0,0,0,-
CCSc1nc2n(n1)C(c1ccc(Cl)cc1Cl)C(C(=O)Nc1ccccc1C)=C(C)N2 (centres undefined),0,0,-,0,0,-
CCC(C)n1c(=N)c(S(=O)(=O)c2ccccc2)cc2c(=O)n3ccccc3nc21 (centres undefined),0,0,0,0,0,-
O=C1c2ccccc2NC2CCCCCN12 (centres undefined),0,13µM,0,0,0,0
Cc1ccc(N2CN(CCc3ccccc3)CNC2=S)cc1,11µM,0,0,0,0,0
Cc1cccc(N2CCN(CCCNC(=O)Cn3ncc4c([nH]c5ccccc54)c3=O)CC2C)c1 (centres undefined),0,0,-,0,0,-
COc1ccc(-n2c(C)c([N+](=O)[O-])c3ccc(O)c(CN(C)C)c32)cc1,0,22.4µM,0,0,0,0
Cc1ccc(Cl)cc1N1CCN(C(=O)c2ccc(CS(=O)c3ccccc3)o2)CC1 (centres undefined),0,0,-,?,0,-
Cc1ccc(OCC(=O)Nc2cccc(C(=O)OCc3cc(=O)n4cc(C)sc4n3)c2)cc1,0,0,-,0,0,-
Cc1ccccc1NCc1ccc([N+](=O)[O-])s1,0,0,0,0,11µM,0
Cc1scc(-c2n[nH]c(=S)n2C(C)c2ccccc2)c1C (centres undefined),0,0,0,-,35µM,0
Cc1cccc(OCC(=O)N(Cc2sccc2C)C2CCS(=O)(=O)C2)c1 (centres undefined),0,0,-,0,0,-
CCOC(=O)CNC(c1ccccc1)c1cc(Br)ccc1NC(=O)CCN1CCOCC1 (centres undefined),0,0,0,0,22µM,0
Cc1cccc(CNC(=O)c2ccc3oc(=O)n(Cc4ccccc4)c3c2)c1,0,0,-,0,?,-
CC(C)(C)c1csc(NC(=O)c2ccccc2O)n1,0,0,0,0,0,0
COc1cc2ncc(S(=O)(=O)c3ccccc3)c(N3CCCC(C)C3)c2cc1OC (centres undefined),0,0,0,?,28µM,0
c1ncc2snnc2n1,-,0,0,-,-,-
CC(C)(C)n1nnnc1C(c1ccccc1)N1CCN(c2ccc(C(F)(F)F)cn2)CC1 (centres undefined),0,0,0,0,35µM,-
COC(=O)c1ccccc1NC(=O)CSc1nc2nc(C)cc(C)n2n1,0,0,0,0,0,-
C=CCNc1nc(N2CCCCC2)c(C#N)c2c1CN(Cc1ccccc1)CC2,0,28.2µM,0,0,0,0
COc1cc2c(cc1NC(=O)COC(=O)C(CCSC)NC(=O)c1ccccc1Cl)oc1ccccc12 (centres undefined),0,25.1µM,0,0,0,0
Cc1cccc(C)c1NC(=O)C(c1ccncc1)n1c(=O)c(-c2cc3ccccc3[nH]2)nc2ccccc21 (centres undefined),0,0,0,?,14µM,-
COc1cccc(/C=C/C(=O)OCC(=O)Nc2cc(C(F)(F)F)ccc2Cl)c1,0,35.5µM,0,-,0,0
COc1cccc(-c2nnc(SCC(=O)N(C)c3ccccc3)o2)c1,0,0,-,0,?,-
Cc1ccc(OCC(=O)Nc2ccc(S(=O)(=O)Nc3ncccn3)cc2)c(C(C)(C)C)c1,0,0,-,0,0,-
CCOC(=O)c1[nH]c(C)c(CCC(=O)NCc2ccc(CC)cc2)c1C,0,0,-,0,0,-

# Screening results deposited in PubChem by National Center for Advancing Translational Sciences (NCATS).
